Experimental data reported in PubChem BioAssay AID1159606 (Sanford-Burnham Center for Chemical Genomics, 2016).
Hit rate of the full screen: of about 360,000 compounds, about 7,300 (2%) were called active. Cut-off read from the data, not from the text of the source: active = inhibition above about 50%; inactive = the rest. The entries come from a sample that favours actives as a whole.

assay: blockers of TWEAK-induced Fn14 reporter activity – luciferase reporter cells, uHTS, primary screen (AID 1159606); details: TWEAK-stimulated Fn14 reporter cells, luciferase luminescence, 8 h; at 10 µM; stronger effect = higher value

SMILES | inhibition
Nc1ccccc1-c1nc2ccncc2[nH]1 | -11.5% (inactive)
CCOC(=O)N1C(=O)C[C@](Sc2ccc(C)cc2)(C(=O)OC)[C@H]1c1ccccc1 | 14.7% (inactive)
N/C(=N\OC(=O)c1ccc([N+](=O)[O-])cc1)c1ccccn1 | 77.4% (active)
Cc1cccc(-n2c(=O)c3c(C)c(C)sc3n(CC(N)=O)c2=O)c1 | 21.1% (inactive)
Cc1cc(C(=O)OCC(=O)Nc2ccc(F)c(F)c2)c(C)o1 | -6.41% (inactive)
COc1ccc(C2(C)NC(=O)N(CC(=O)c3ccc4c(c3)OCO4)C2=O)cc1 (stereo not given) | -0.46% (inactive)
COCCNC(=O)c1cc2c(Br)ccc(Br)c2nc1N | 2.81% (inactive)
CC(=O)c1cccc(NC(=S)N2CCN(S(C)(=O)=O)CC2)c1 | -22.1% (inactive)
Cc1ccc(C)c(Cn2nnc3c(=O)[nH]c(C(=O)Nc4ccc(F)cc4)nc32)c1 | -5.18% (inactive)
Cc1ccsc1C(=O)OCC(=O)NCCc1ccccc1 | -22.4% (inactive)
Cc1ccc(S(=O)(=O)Nc2nc3ccccc3nc2N2CCc3ccccc3C2)cc1 | 86.8% (active)
O=C(NCc1ccccc1)[C@@H]1CSC2c3ccccc3C(=O)N21 (stereo not given in full) | 8.08% (inactive)
CCOC(=O)c1c(C)[nH]c2c1-c1ccccc1C(=O)C2=O | 101% (active)
C/C(CC1CC(C)(C)OC1=O)=N/Nc1nc(-c2ccccc2)cs1 (stereo not given) | -29.9% (inactive)
O=C1OC(/C=C/c2ccccc2)=NC/1=C/c1ccco1 | 51% (active)
CCCCN(C)CCNC(=O)C1CCCN(S(=O)(=O)c2cccc3nsnc23)C1 (stereo not given) | -0.5% (inactive)
CC(NC(=O)Nc1ccccc1)C(c1cccs1)N1CCN(c2ccccc2)CC1 (stereo not given) | 1.76% (inactive)
Cc1c(NC(=O)c2cc(-c3ccc(Br)cc3)on2)c(=O)n(-c2ccccc2)n1C | 10.9% (inactive)
N#CCSc1nc2c(c(=O)n1Cc1ccccc1)C1(CCCC1)Cc1ccccc1-2 | 13.4% (inactive)
CC1(C)CC(=O)C2=C(C1)N=C1SCCC(=O)N1C2c1ccc(C(F)(F)F)cc1 (stereo not given) | 1.88% (inactive)
O=C(NCc1ccc(F)cc1F)[C@@H]1CCCN1C(=O)[C@@H]1CCCN1C(=O)c1cccc(Cl)c1 | 22.6% (inactive)
O=C1C2CCCN2C(=O)N1CCCCN1CCN(c2cccc(C(F)(F)F)c2)CC1 (stereo not given) | -4.34% (inactive)
CC1=CC(=C(C#N)c2nc3ccccc3s2)C=C(C)N1c1ccc(F)cc1F | 55.1% (active)
Cc1cc(C(C)(C)C)cc(C)c1N | -8.01% (inactive)

SMILES | inhibition
O=C(O)C(=Cc1ccc([N+](=O)[O-])cc1)CCc1ccccc1 | -10.9% (inactive)
Nc1nc2c(Br)ccc(Br)c2cc1C(=O)NCCc1ccccc1 | 14.3% (inactive)
C/C(=N\NC(=O)c1ccc(C)cc1)C1C(=O)c2ccccc2C1=O | -2.62% (inactive)
Cc1ccc(-n2cc3ccc([N+](=O)[O-])cc3n2)cc1 | 39.8% (inactive)
Cc1ccc(S(=O)(=O)N(CC(=O)Nc2cccc([N+](=O)[O-])c2)Cc2ccc(Cl)cc2)cc1 | 51.2% (active)
CCc1cccc(C)c1N(C(=O)Cn1c(CO)nc2ccccc21)C(C)COC (stereo not given) | -17.5% (inactive)
Cc1ccc(-c2nc(-c3cccnc3)sc2CC(=O)Nc2ccc(C)c(Cl)c2)cc1 | -0.71% (inactive)
CO/N=C(\N)c1ccc([N+](=O)[O-])cc1 | 0.74% (inactive)
COC(=O)CCCCC1=CCC2C(=O)C=C(O)C2C1 (stereo not given) | -0.75% (inactive)
O=C(Cc1ccc(Cl)cc1)NC1CCS(=O)(=O)C1 (stereo not given) | -0.04% (inactive)
CCOc1ncccc1C(=O)Nc1ccc(S(=O)(=O)Nc2nc(C)cc(C)n2)cc1 | -19.9% (inactive)
CC1(C)CCSC(/C=C/c2ccccc2)=N1 | 71.7% (active)
S=C(c1ccc(-c2ccccc2)o1)N1CCCCC1 | -8.48% (inactive)
COc1ccc2c(c1OC)C(=O)OC2Nc1nc(-c2ccccc2)cs1 (stereo not given) | 66.1% (active)
O=C(CSc1nnc(-c2ccco2)o1)NCC(=O)c1ccccc1 | 7.83% (inactive)
Nc1nc(-c2sc3nc4c(cc3c2N)CCCC4)nc(N2CCOCC2)n1 | -10.3% (inactive)
Fc1ccc(-c2ccc(CNCc3ccccn3)o2)cc1Cl | -29.9% (inactive)
CCOC(=O)CCP(=O)(O)C(O)(c1ccccc1)c1ccccc1 | -6.25% (inactive)
Cc1ccc2nc(-c3ccc(Br)cc3)cn2c1 | 98.8% (active)
O=C(NCc1ccccc1)C1c2ccccc2OCC(=O)N1CCCN1CCOCC1 (stereo not given) | -1.12% (inactive)
CCOC(=O)[C@]12CCCC=C1N(Cc1cccc3ccccc13)C(=O)[C@H](CC(=O)NCC13CC4CC(CC(C4)C1)C3)C2 | 25.4% (inactive)
CCOC(=O)[C@]12CCCC=C1N(Cc1ccc3c(c1)OCO3)C(=O)[C@H](CC(=O)N1CCN(C(=O)c3ccco3)CC1)C2 | 10.3% (inactive)
Cc1nn(-c2ccccc2)c(Cl)c1/C=C/C(=O)c1ccc(O)cc1 | 57.3% (active)
O=C(COC(=O)c1cc(=O)[nH]c2ccccc12)Nc1nc(-c2cccc(Br)c2)cs1 | 75.8% (active)

SMILES | inhibition
O=C(NCc1ccccn1)[C@@H]1CCCN1C(=O)[C@@H]1CCCN1C(=O)c1ccccc1 | 7.41% (inactive)
O=C(Nc1ccccn1)C1CCN(S(=O)(=O)c2ccccc2)CC1 | -18.5% (inactive)
COc1ccc(-c2cn[nH]c2-c2ccc(OC)cc2)cc1 | 80.3% (active)
COC(=O)c1sc(NC(=O)c2ccc(OC)cc2OC)nc1C | 69% (active)
CC(=O)c1c(C)n(-c2ccc(N(C)C)cc2)c2ccc(OCC(N)=O)cc12 | 57.5% (active)
COCCN(C(=O)C(C)C)c1nnc(-c2ccc(C(C)(C)C)cc2)s1 | -18% (inactive)
CSCCC(NC(=O)C1CCC(C)CC1)C(=O)NCc1ccco1 (stereo not given) | -2.99% (inactive)
O=C(NCc1ccccc1Cl)c1csc([C@@H]2O[C@H](CO)[C@@H](O)[C@H]2O)n1 | -0.12% (inactive)
Cc1ccc(-n2ncc3c(N4CCN(c5ccc(F)cc5)CC4)ncnc32)c(C)c1 | 73% (active)
COc1ccccc1CNc1nc(Nc2ccccc2Cl)c2sccc2n1 | 61.9% (active)
CCn1c(Cc2ccc(OC)cc2)nnc1SCC(=O)Nc1ccc(N2CCOCC2)cc1 | 4.78% (inactive)
COCCNc1nc(NCc2ccc(NC(C)=O)cc2)c2sccc2n1 | -3.75% (inactive)
Oc1cc(O)c2c(c1)OC(c1ccc(O)c(O)c1)C(O)C2 (stereo not given) | -8.69% (inactive)
CC(=O)c1c(C)oc2ccc(NS(=O)(=O)c3ccc(C(=O)O)cc3)cc12 | 3.85% (inactive)
CNC(=O)c1c(NC(NC(=O)c2ccco2)C(=O)c2ccc(Cl)cc2)sc2c1CCCC2 (stereo not given) | -9.64% (inactive)
O=C1NC[C@@H](CCCCN2CCN(CCc3ccc(O)cc3)C(=O)C2=O)N(CC2CCCCC2)C1=O | 10.2% (inactive)
O=C(Nc1cc(S(=O)(=O)N2CCOCC2)ccc1N1CCOCC1)c1c(F)cccc1Cl | -8.44% (inactive)
CCCOc1ccc(F)cc1-c1cc(C(=O)Nc2ccc(F)cc2)[nH]n1 | 37.3% (inactive)
CN(C)CCn1c2c(c(SCC(=O)Nc3ccccc3C(F)(F)F)nc1=O)CCCC2 | -2.47% (inactive)
O=C(OC12CC3CC(CC(C3)C1)C2)c1ccc(NCc2cc(O)ccc2O)cc1 | 106% (active)
CC(C)C(=O)NC(NC(=S)NC1CCS(=O)(=O)C1)C(Cl)(Cl)Cl (stereo not given) | 25.4% (inactive)
O=C1c2ccccc2C(c2nc3ccccc3[nH]2)N1c1ccccc1 (stereo not given) | 20.9% (inactive)
CC1(C)OC(=O)C2=C(C[C@@H](C3CCCC3)O[C@@H]2c2ccc(Cl)cc2)O1 | 1.8% (inactive)
CCCCn1c(N)c(N(CCOC)C(=O)CSCC(=O)Nc2cccc(C)c2)c(=O)[nH]c1=O | 4.51% (inactive)

SMILES | inhibition
COC(c1ccccc1)(c1ccccc1)C(Oc1nc(C)cc(C)n1)C(=O)O (stereo not given) | 1.41% (inactive)
O=C(CCC(=O)OCc1cccc(C(=O)Oc2ccccc2)c1)Nc1cccc2ccccc12 | -15.2% (inactive)
Oc1ccc2nc(Cc3ccccc3)[nH]c2c1 | -12.2% (inactive)
NC(=O)c1ncn([C@@H]2O[C@H](CN=C3NS(=O)(=O)c4ccccc43)[C@@H](O)[C@H]2O)n1 | -2.64% (inactive)
COc1ccc(NC(=S)NC2CCS(=O)(=O)C2)cc1 (stereo not given) | -0.47% (inactive)
CCc1cccc(CC)c1NC(=S)NCc1ccc2[nH]c(C)cc2c1 | 12.3% (inactive)
CCOC(=O)[C@]12CCC=C1N(Cc1ccccc1)C(=O)[C@H](CC(=O)N1CCCC1)C2 | 15.9% (inactive)
Cc1nn(-c2ccc(F)cc2)c(Cl)c1/C=C(/CCC(=O)O)c1nc2ccccc2s1 | -0.77% (inactive)
O=C(NC1CCCCC1)n1c(=O)oc2cc(S(=O)(=O)N3CCCCC3)ccc21 | -2.85% (inactive)
CC1=NNC(=O)C1Cc1c(Cl)cccc1Cl (stereo not given) | 4.96% (inactive)
CCCc1ccc(OCCNC(=O)c2ccccc2Br)cc1 | -12.5% (inactive)
O=S(=O)(NCCCCCCNS(=O)(=O)c1c(F)cccc1F)c1ccc2c(c1)OCCO2 | 16.7% (inactive)
O=c1[nH]c(/C=C/c2cccc(Br)c2)nc2ccccc12 | -14.4% (inactive)
Cc1cc(S(=O)(=O)N2CCOCC2)ccc1OCC(=O)Nc1cccc(C(F)(F)F)c1 | 21.1% (inactive)
COc1ccc2c(c1)C=CC1(O2)N(CCO)c2ccccc2C1(C)C (stereo not given) | 86.2% (active)
S=C(NN=Cc1ccccn1)Nc1ccccn1 | 105% (active)
COc1ccc(-n2ncc3c(SCC(=O)NNC(C)=O)ncnc32)cc1 | 14.6% (inactive)
CCOC(=O)c1c(-c2ccc(C)cc2)csc1/N=C(\C)C1=C(O)c2ccccc2C1=O | 66.2% (active)
C=CCc1ccccc1OCC(O)CN1CCN(CCO)CC1 (stereo not given) | -11.8% (inactive)
COc1ccc(/C=C/C(=O)Nc2ccc(C)cc2)cc1S(=O)(=O)N1CCOCC1 | -4.91% (inactive)
O=C(Nc1ccc2c(c1)CCC2)c1cccc(S(=O)(=O)N2CCN(c3ccc(F)cc3)CC2)c1 | 65% (active)
COCCNC(=O)c1ccccc1-c1nc(-c2ccccc2Cl)no1 | -18.8% (inactive)
Clc1cccc(Cc2c(-c3cccc(Cl)c3)nc3ccc(Cl)cn23)c1 | -8.97% (inactive)
